The supplement of paper PMC10338343
± gives the standard deviation. Whole data set: some 8,200 sequences, median “pre-steady-state target cleavage rate” near 0.024, cut for the highest 2% near 1.3. The list comes from a sample in which the highest values are over-represented; it also holds similar and randomly drawn sequences.

System: MIWI (PIWIL1) piRISC loaded with L1MC piRNA (30 nt)
Experiment: pre-steady-state target cleavage rate (min^-1); MIWI and MILI are mouse PIWI proteins and EfPiwi is from a freshwater sponge; tags in brackets are library labels; higher = faster piRNA-guided slicing of the target
Conditions: guide: L1MC piRNA 5'p-UAACUAAAUACUAUGCAAGCUGUAGGUCCU
Method in brief: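 Cleave-'n-Seq: 1 nM active affinity-purified piRISC with one synthetic guide and 0.1 nM transcribed, DNA-blocked target RNA library were mixed, with or without 500 nM GTSF1 partner protein, in HEPES–potassium acetate buffer at 33 °C for 0–8 or 0–960 min. Uncleaved targets were sequenced and normalised to depth and to weakly complementary targets, three trials were pooled, and k3 was capped at 0.0001 min^-1. The pre-steady-state cleavage rate was fitted […].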

[1] = auxiliary factor: 500 nM mouse GTSF1
[2] = auxiliary factor: none (no GTSF1)

| Sequence | pre-steady-state target cleavage rate [1] | pre-steady-state target cleavage rate [2] |
| --- | --- | --- |
| UCCACCUACAGCUUGCAUGGUAUUUAGUUA | 1.3 ± 0.061 | 0.0488 ± 0.01 |
| UGGUACCUACAGCUUGCAUAGUAUUUAGUUA | 0.945 ± 0.17 | 0.117 ± 0.034 |
| AGGACCUACAGCUUGCUUAGUAUAUAGUUA | 0.762 ± 0.071 | 0.0291 ± 0.0082 |
| UCGAGCUACAGCUUGCAUAGUAUUUAGUUA | 1.41 ± 0.062 | 0.0832 ± 0.014 |
| UGGACCUACAGCUUGCAUAGUUUUUACUUA | 0.0927 ± 0.013 | 0.0125 ± 0.0027 |
| UCCUGGAACAGCUAGCAUAGUAUUUAGUUA | 0.836 ± 0.027 | 0.022 ± 0.0049 |
| UCCACCUACAGCUUGCGAUAGUAUUUAGUUA | 0.0565 ± 0.018 |  |
| UCCUGGAUCAGCUUGGAUAGUAUUUAGUUA | 0.775 ± 0.064 | 0.0476 ± 0.0092 |
| AGGUCCUACAGCUUGGAUAGUAUUUAGUUA | 1.39 ± 0.072 | 0.079 ± 0.014 |
| UCGACGUACAGCUUGCUUAGUAUUUAGUUA | 1.63 ± 0.09 | 0.0366 ± 0.0073 |
| UGGACCUACAGCUUGCAUAUAUUUAGUUA | 0.429 ± 0.067 | 0.00298 ± 0.0022 |
| AGGACCUACAGCGUGCAUAGUAUUUAGUUA | 1.34 ± 0.054 | 0.0658 ± 0.011 |
| UCCUGGAUGUGCUUGCAUACUAUUUAGUUA | 0.0877 ± 0.01 | 0.0191 ± 0.0037 |
| UCCUGGAUGAGCUUGCAUGGUAUUUAGUUA | 0.743 ± 0.043 | 0.0817 ± 0.02 |
| UCCUGGAUCAGCUUGCAUAGUAUUAAGAUA | 0.265 ± 0.05 | 0.00645 ± 0.0033 |
| UCGACCUUCAGCUUGCAUAGUAUUUAGUUA | 1.51 ± 0.047 | 0.0696 ± 0.012 |
| UCCACCUAGAGCUUGCUUAGUAUUUAGUUA | 0.549 ± 0.044 | 0.0205 ± 0.0044 |
| UCGACCUACAGCUUAGCAUAGUAUUUAGUUA | 1.59 ± 0.058 | 0.0251 ± 0.0054 |
| UCGUCCUAGAGCUUGCAUAGUAUUUAGUUA | 0.957 ± 0.041 | 0.0436 ± 0.0072 |
| AGCACCAACAGCUUGCAUAGUAUUUAGUUA | 1.03 ± 0.058 | 0.0664 ± 0.011 |
| AGGACCUACAGCUAUGCAUAGUAUUUAGUUA | 0.962 ± 0.052 | 0.0545 ± 0.011 |

| Sequence | pre-steady-state target cleavage rate [1] | pre-steady-state target cleavage rate [2] |
| --- | --- | --- |
| UCCUCCUACAGGUUGCAAAGUAUUUAGUUA | 1.29 ± 0.06 | 0.0159 ± 0.0033 |
| UCCACCUACAGCGUGCAUAGUAUUUAGUUA | 1.06 ± 0.04 | 0.0325 ± 0.0056 |
| ACCUCCUACAGCUUGCAUAGUAUUUAGUUA | 1.35 ± 0.052 | 0.0784 ± 0.012 |
| AGGACCAACAGCUAGCAUAGUAUUUAGUUA | 1.08 ± 0.052 | 0.038 ± 0.01 |
| UCCUGGUAUCAGCUUGCAUAGUAUUUAGUUA | 0.546 ± 0.06 | 0.062 ± 0.014 |
| UCGACCUUCAGCUUCCAUAGUAUUUAGUUA | 0.0473 ± 0.011 | 0.00293 ± 0.0014 |
| UCCUGCAACAGCUUCCAUAGUAUUUAGUUA | 0.0524 ± 0.015 |  |
| UCCUGGAUCUGCAUGCAUAGUAUUUAGUUA | 0.204 ± 0.024 | 0.00439 ± 0.002 |
| UCCACCUACAGCCUGCAUAGUAUUUAGUUA | 1.15 ± 0.033 | 0.0634 ± 0.01 |
| UCCUGGAUGAGCUUGCAUAGUAUUAUGAAA | 0.0112 ± 0.0054 |  |
| UCGACCUACAGCUUGCAUAGUUAUUUAGUUA | 0.0764 ± 0.016 | 0.00495 ± 0.0031 |
| UGGACCUACAGCUUGCAUACUUUUUAGUUA | 0.0337 ± 0.0046 | 0.00745 ± 0.0014 |
| UCCUCCUACAGCUAGCAUAGUAUUUAGUUA | 0.838 ± 0.03 | 0.016 ± 0.0034 |
| UCCUGGAUGUCCUUGCUAUGUAUUUAGUAA | 0.00637 ± 0.0038 |  |
| UGGACCUUCAGCUUGCAUAGUAUAUAGUUA | 1 ± 0.053 | 0.0376 ± 0.0085 |
| UCGACCUACAGCUUGCAAAGUAUUUAGUUA | 1.47 ± 0.056 | 0.0377 ± 0.0085 |
| UCCACCAACAGCUUGGAUAGUAUUUAGUUA | 1.36 ± 0.056 | 0.0553 ± 0.01 |
| UCCUGCUACAGCUUGCUAUAGUAUUUAGUUA | 0.0317 ± 0.011 |  |
| UCCUGGAUGAGCUUGCUUAGUAUAUAGUUA | 0.0747 ± 0.013 | 0.0101 ± 0.0035 |
| UCGUCCUACAGCUUGCUUAGUAUUUAGUUA | 1.43 ± 0.047 | 0.0358 ± 0.0073 |
| UCCACCUACAGCGUUGCAUAGUAUUUAGUUA | 1.03 ± 0.13 | 0.0279 ± 0.005 |

| Sequence | pre-steady-state target cleavage rate [1] | pre-steady-state target cleavage rate [2] |
| --- | --- | --- |
| UGGACCAACAGCUUGCAUACUAUUUAGUUA | 0.419 ± 0.017 | 0.0377 ± 0.0075 |
| AGGACGAUCAGCUUGCAUAGUAUUUAGUUA | 1.43 ± 0.068 | 0.0865 ± 0.016 |
| UCGAUCCUACAGCUUGCAUAGUAUUUAGUUA | 1.49 ± 0.042 | 0.0686 ± 0.013 |
| UGGAGCUACAGCUUGCAUAGUAUUUAGUAA | 0.953 ± 0.06 | 0.0465 ± 0.0085 |
| UCCACCUACAGCUUGCAUAGUAUUUCAGUUA | 0.691 ± 0.081 | 0.0139 ± 0.0037 |
| UCCUCCUACAGCUUGCAUAGUUAUUAGAAA | 0.0862 ± 0.022 |  |
| UCCUGCUACAGCUUGCAUAGUAUAAUGUAA | 0.188 ± 0.038 |  |
| UCGACCUAUAGCUUGCAUAGUAUUUAGUUA | 1.04 ± 0.055 | 0.0703 ± 0.014 |
| AGGACCUUCUGCUUGCAUAGUAUUUAGUUA | 1.24 ± 0.042 | 0.082 ± 0.015 |
| UCCUGGAUGUCGAACGUUUGUAUAUAGUUA | < 0.0001 |  |
| UCCUGGAACAGCUUGCAUAGUAUUUGGUUA | 0.781 ± 0.041 | 0.0538 ± 0.011 |
| UCCACCUACAGCUUGCAUAGUUUUUAGAUA | 0.16 ± 0.029 | 0.0077 ± 0.0023 |
| UCCUGGUACAGCUUGCAUAGUAUUUUGAUA | 0.166 ± 0.031 | 0.00994 ± 0.0034 |
| UCCUCCUACUGCUAGCAUAGUAUUUAGUUA | 0.871 ± 0.033 | 0.0164 ± 0.0031 |
| UCCACUCUACAGCUUGCAUAGUAUUUAGUUA | 0.884 ± 0.029 | 0.0688 ± 0.012 |
| UGGAGCUACACCUUGCAUAGUAUUUAGUUA | 1.12 ± 0.051 | 0.0597 ± 0.0097 |
| UCCUGGCACAGCUUGCAUAGUAUUUAGUUA | 0.456 ± 0.081 | 0.0452 ± 0.011 |
| UCCACCUACAGCUUGCUUAGUAUUUAGUAA | 0.484 ± 0.044 | 0.0103 ± 0.0023 |
| UCGUCCUACAGCUUGCAAAGUAUUUAGUUA | 1.3 ± 0.032 | 0.0388 ± 0.0068 |
| UCCACCUAGAGCUUGCAUAGUUUUUAGUUA | 0.22 ± 0.03 | 0.0119 ± 0.0015 |
| UGGACGUACAGCUUGCUUAGUAUUUAGUUA | 1.37 ± 0.069 | 0.0454 ± 0.0082 |
